Assay results from PubChem BioAssay (EPA / NIEHS).
Records with an inconclusive call do not appear. Calls of active or inactive are those of the source. The calls were made as follows: active = hit-call score of the fitted dose curve at least 0.9, where 1 is the maximum; inconclusive = response in the unintended direction; inactive = score below 0.9.

Columns and labels:
[1] = TOX21_p53_BLA_p2_viability: Viability Assessment in the Tox21 HCT-116 p53 Agonism Beta-lactamase Assay, Phase 2 (AID 2283591);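 also: compound exposure lasted 16 h at 37 °C; actives lower the ATP signal meaning cytotoxicity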
How it was run: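 HCT116 p53-bla cells, 4000/well, dosed after 5 h plating (217-fold dilution of DMSO stocks) and incubated 16 h at 37C. Viability taken as cellular ATP by CellTiter-Glo luminescence after 30 min RT; signal loss marks cytotoxicity.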

[2] = TOX21_p53_BLA_p3_viability: Viability Assessment in the Tox21 HCT-116 p53 Agonism Beta-lactamase Assay, Phase 3 (AID 2283593);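 also: cells exposed to compound for 16 h before reading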
How it was run: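 HCT116 cells, 4000/well, dosed 5 h after plating by pin transfer (217-fold dilution from DMSO stock) and incubated 16 h at 37C, 5% CO2. Viability read as ATP luminescence with CellTiter-Glo after 30 min at room temperature.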

[3] = target: Cellular tumor antigen p53 (Homo sapiens) (UniProt P04637); experiment: TOX21_p53_BLA_p3_ratio: Tox21 HCT-116 p53 Agonism Beta-lactamase Assay, Ratio, Phase 3 (AID 2283596)
Chain of Cellular tumor antigen p53 (Homo sapiens) (P04637 whole entry, looked up): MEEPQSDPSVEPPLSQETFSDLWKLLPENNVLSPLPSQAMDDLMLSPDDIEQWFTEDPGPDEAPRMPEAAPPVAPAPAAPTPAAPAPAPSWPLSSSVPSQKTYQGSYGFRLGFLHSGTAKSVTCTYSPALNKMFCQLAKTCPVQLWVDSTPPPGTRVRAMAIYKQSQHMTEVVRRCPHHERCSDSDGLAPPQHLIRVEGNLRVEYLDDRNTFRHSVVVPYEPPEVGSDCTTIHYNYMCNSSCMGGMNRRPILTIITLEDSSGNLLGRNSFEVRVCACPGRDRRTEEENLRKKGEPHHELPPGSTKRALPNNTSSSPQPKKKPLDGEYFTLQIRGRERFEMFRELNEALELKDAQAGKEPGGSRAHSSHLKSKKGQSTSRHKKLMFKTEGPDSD
How it was run: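 Cells were seeded at 4000/well, rested 5 h at 37C, then dosed with DMSO compound solutions (217-fold dilution) for 16 h. CCF4-AM substrate was loaded for 2 h at room temperature, and the 460/530 nm emission ratio was fitted for gain of signal versus DMSO.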

[4] = TOX21_p53_BLA_p4_viability: Viability Assessment in the Tox21 HCT-116 p53 Agonism Beta-lactamase Assay, Phase 4 (AID 2283597);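 also: hits lower the luminescence signal meaning cytotoxicity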
How it was run: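 Cytotoxicity was inferred from loss of CellTiter-Glo luminescence. HCT116 cells had been dosed with compounds after 5 h plating, incubated 16 h at 37C and 5% CO2, and exposed to the CCF4-AM substrate for 2 h.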

[5] = target: Cellular tumor antigen p53 (Homo sapiens) (UniProt P04637); experiment: TOX21_p53_BLA_p4_ratio: Tox21 HCT-116 p53 Agonism Beta-lactamase Assay, Ratio, Phase 4 (AID 2283601)
How it was run: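 HCT-116 p53 beta-lactamase reporter cells (4000/well) preincubated 5 h, then compound (217-fold dilution of DMSO stock) for 16 h at 37C. CCF4-AM substrate added 2 h at room temperature; 460/530 nm emission ratio fitted upward versus DMSO.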

[6] = target: Cellular tumor antigen p53 (Homo sapiens) (UniProt P04637); experiment: TOX21_p53_BLA_p5_ratio: Tox21 HCT-116 p53 Agonism Beta-lactamase Assay, Ratio, Phase 5 (AID 2283599)
How it was run: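 HCT-116 p53-bla cells (4000/well) plated 5 h, dosed with compound (217-fold DMSO dilution) for 16 h at 37 C; CCF4-AM substrate 2 h at room temperature. Activity is the 460/530 nm emission ratio (405 nm excitation), fitted in gain-of-signal direction versus DMSO.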

[7] = TOX21_p53_BLA_p5_viability: Viability Assessment in the Tox21 HCT-116 p53 Agonism Beta-lactamase Assay, Phase 5 (AID 2283600)
How it was run: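 Luciferase-coupled ATP quantitation of cells treated for 16 h (37C, 5% CO2) with test chemicals delivered in DMSO via a 217-fold dilution; 4000 cells/well; reagent incubated 30 min at room temperature before luminescence reading.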

THRB (gene 7068) [8] = target: THRB (gene 7068) (UniProt P10828); experiment: TOX21_TRB_BLA_Antagonist_Followup_ratio: Tox21 Thyroid Hormone Receptor beta Antagonism Beta-lactamase (BLA) Follow-Up Assay, Ratio (AID 2283958)
Chain of THRB (gene 7068) (P10828 whole entry, looked up, the tested form may be a part): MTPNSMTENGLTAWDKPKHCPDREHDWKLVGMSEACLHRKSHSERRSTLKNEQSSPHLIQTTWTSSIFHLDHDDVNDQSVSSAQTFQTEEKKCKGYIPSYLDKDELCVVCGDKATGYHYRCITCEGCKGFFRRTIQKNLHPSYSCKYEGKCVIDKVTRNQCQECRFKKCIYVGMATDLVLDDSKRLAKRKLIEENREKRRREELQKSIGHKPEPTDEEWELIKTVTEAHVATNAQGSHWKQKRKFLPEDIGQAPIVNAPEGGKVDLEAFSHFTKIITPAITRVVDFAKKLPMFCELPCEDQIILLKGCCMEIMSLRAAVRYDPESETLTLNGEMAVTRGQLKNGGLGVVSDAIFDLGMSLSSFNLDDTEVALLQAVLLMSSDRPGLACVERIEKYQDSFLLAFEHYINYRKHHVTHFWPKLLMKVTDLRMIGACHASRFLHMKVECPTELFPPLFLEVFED
How it was run: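 Read-out: blue/green (460:530 nm) ratio of cleaved to uncleaved CCF4-AM after 2 h at room temperature, fitted against DMSO baseline. HEK293T UAS-bla cells carrying GAL4-human TRβ LBD were exposed 18 h, 37C/5% CO2.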

[9] = TOX21_TRB_BLA_Antagonist_Followup_viability: Viability Assessment in the Tox21 Thyroid Hormone Receptor beta Antagonism Beta-lactamase (BLA) Follow-Up Assay (AID 2283961)
How it was run: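 HEK293T cells stably expressing GAL4-DBD/human TRβ-LBD with UAS-bla reporter, 3,000 cells/well in phenol red-free DMEM, 2% charcoal-stripped FBS. Compounds at 11 concentrations in triplicate, 18 h at 37C/5% CO2; viability by CellTiter-Glo luminescence after 30 min at room temperature.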

THRB (gene 7068) [10] = target: THRB (gene 7068) (UniProt P10828); experiment: TOX21_TRB_COA_Antagonist_Followup_ratio: Tox21 Thyroid Hormone Receptor beta Antagonism through Coactivator Recruitment Follow-Up Assay, Ratio (AID 2283967)
How it was run: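 GST-TRb LBD 5.0 nM + 0.10% BSA, compound added; fluorescein-SRC-2 peptide 200 nM, Tb-anti-GST Ab 2 nM. TR-FRET, ex 340 / em 520:495 ratio. Norm: DMSO 0%, T3 100%.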

[11] = TOX21_TR_RXR_BLA_Antagonist_Followup_viability: Viability Assessment in the Tox21 Thyroid Hormone Receptor beta Retinoid X Receptor alpha (RXRa) Antagonism Beta-lactamase (BLA) Follow-Up Assay (AID 2283979)
How it was run: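 RXRa-bla HEK293T cells (2,500/well, phenol red-free DMEM, 2% charcoal-stripped FBS) were attached 5 h, then exposed to compounds at 11 concentrations in triplicate for 16 h at 37C. Viability measured by CellTiter-Glo ATP luminescence, bidirectional fitting versus DMSO.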

PGR (gene 5241) [12] = target: PGR (gene 5241) (UniProt P06401); experiment: TOX21_PR_BLA_Followup_Antagonist_ratio: Tox21 HEK293 Progesterone Receptor (PR) Antagonism Beta-lactamase Follow-Up Assay, Ratio (AID 2283934)
Chain of PGR (gene 5241) (P06401 whole entry, looked up, the tested form may be a part): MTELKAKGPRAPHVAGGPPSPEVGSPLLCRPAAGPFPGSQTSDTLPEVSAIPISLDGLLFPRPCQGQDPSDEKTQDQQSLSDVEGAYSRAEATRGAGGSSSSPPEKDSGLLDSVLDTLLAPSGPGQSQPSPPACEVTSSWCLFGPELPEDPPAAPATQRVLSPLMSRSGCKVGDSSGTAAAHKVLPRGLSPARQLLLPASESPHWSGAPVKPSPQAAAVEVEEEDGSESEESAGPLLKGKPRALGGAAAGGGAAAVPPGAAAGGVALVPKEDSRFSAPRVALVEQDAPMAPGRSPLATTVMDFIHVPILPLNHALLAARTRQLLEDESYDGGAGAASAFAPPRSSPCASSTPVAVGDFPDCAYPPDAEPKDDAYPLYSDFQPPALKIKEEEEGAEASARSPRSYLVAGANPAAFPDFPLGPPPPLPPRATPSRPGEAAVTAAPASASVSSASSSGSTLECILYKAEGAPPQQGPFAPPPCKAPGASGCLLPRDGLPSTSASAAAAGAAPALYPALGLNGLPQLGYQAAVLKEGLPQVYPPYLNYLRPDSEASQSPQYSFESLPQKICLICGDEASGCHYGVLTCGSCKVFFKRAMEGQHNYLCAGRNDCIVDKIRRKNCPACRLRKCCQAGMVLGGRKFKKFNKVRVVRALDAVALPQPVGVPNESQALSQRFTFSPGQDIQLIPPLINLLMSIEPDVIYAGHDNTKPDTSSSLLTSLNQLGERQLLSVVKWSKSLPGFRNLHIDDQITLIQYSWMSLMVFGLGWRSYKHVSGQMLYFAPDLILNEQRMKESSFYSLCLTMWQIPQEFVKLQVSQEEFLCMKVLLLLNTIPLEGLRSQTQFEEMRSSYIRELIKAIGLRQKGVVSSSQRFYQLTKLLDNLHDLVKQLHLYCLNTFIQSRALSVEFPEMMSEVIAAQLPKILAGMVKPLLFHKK
How it was run: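 Read-out: blue/green beta-lactamase FRET ratio (cleaved ch2 over uncleaved ch1), fitted relative to DMSO baseline. Cells: PR-UAS-bla HEK293T, GAL4-UAS reporter, stimulated with 1 nM R5020 final; 16 hr compound exposure, 37C.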

[13] = TOX21_PR_BLA_Followup_Agonist_viability: Viability Assessment in the Tox21 HEK293 Progesterone Receptor (PR) Agonism Beta-lactamase Follow-Up Assay (AID 2283935);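 also: signal loss means lower viability so actives are cytotoxic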
How it was run: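 Luminescent ATP quantitation (CellTiter-Glo, 30 min, room temperature) in the same wells as the beta-lactamase read, on PR-UAS-bla HEK293T cells exposed to compound for 16 hr at 37C in 2% charcoal-stripped serum.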

[14] = TOX21_PR_BLA_Followup_Antagonist_viability: Viability Assessment in the Tox21 HEK293 Progesterone Receptor (PR) Antagonism Beta-lactamase Follow-Up Assay (AID 2283936);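 also: cells exposed to compound with R5020 agonist for 16 h; hits lower the luminescence signal meaning cytotoxicity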
How it was run: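 PR-UAS-bla HEK293T cells in medium with 2% charcoal-stripped FBS were treated with compounds plus R5020 for 16 hr at 37C. After the beta-lactamase read, CellTiter-Glo was added to the same wells and luminescence read after 30 min at room temperature.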

PGR (gene 5241) [15] = target: PGR (gene 5241) (UniProt P06401); experiment: TOX21_PR_LUC_Followup_Antagonist: Tox21 HEK293 Progesterone Receptor (PR) Antagonism Luciferase Follow-Up Assay (AID 2283938);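 also: curve fitted upward as signal gain over DMSO baseline despite antagonist label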
How it was run: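 HEK293-PR-A-luc cells were precultured 5 days in medium with 10% charcoal-stripped FBS, seeded 3,000/well, then exposed to compounds in DMSO for 16 h at 37C. Luciferase was read by ONE-Glo luminescence after 30 min at room temperature.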

Measured: AC50

Cc1cccc(Oc2ccccc2)c1
inactive: [1] | [2] | [3] | [4] | [5]

Brc1c(NC2=NCCN2)ccc2nccnc12
inactive: [1] | [2] | [3] | [6] | [7] | [5]

CC(COC(=O)c1ccccc1)OC(=O)c1ccccc1 (centres undefined)
inactive: [1] | [2] | [3] | [6] | [7] | [5]

NC[C@H]1O[C@H](O[C@H]2[C@H](O)[C@@H](O[C@H]3O[C@H](CO)[C@@H](O)[C@H](N)[C@H]3O)[C@H](N)C[C@@H]2N)[C@H](N)C[C@@H]1O
inactive: [1] | [2] | [3] | [6] | [5]

CCCCOc1cc(C(=O)NCCN(CC)CC)c2ccccc2n1
inactive: [1] | [2] | [3] | [4] | [5]

NCC1CCC(C(=O)O)CC1 (centres undefined)
inactive: [1] | [2] | [3] | [6] | [5]

CC(=O)OC(C)=O
inactive: [1] | [2] | [3] | [6] | [7]

Cc1cccc(C)c1NC(=O)CN1CCN(CCCC(c2ccc(F)cc2)c2ccc(F)cc2)CC1
inactive: [1] | [2] | [3] | [4] | [5]

Nc1nc2c(c(=O)[nH]1)N(C=O)C(CNc1ccc(C(=O)N[C@@H](CCC(=O)O)C(=O)O)cc1)CN2 (some centres undefined)
inactive: [1] | [2] | [3] | [6] | [5]

NS(=O)(=O)c1cc2c(cc1C(F)(F)F)NC(Cc1ccccc1)NS2(=O)=O (centres undefined)
inactive: [1] | [2] | [3] | [6] | [7] | [5]

COc1cc(OC)cc(OC)c1
inactive: [1] | [2] | [3] | [6] | [7] | [5]

CC1CC(=O)NN=C1c1ccc(NCC(C)(C)NCC(O)COc2cc(Cl)ccc2C#N)cc1 (centres undefined)
inactive: [1] | [2] | [3] | [4] | [5]

C[n+]1ccccc1/C=N/O
inactive: [1] | [2] | [3] | [7]

C1CCCC1
inactive: [1] | [2] | [3] | [6] | [7] | [5]

CCC(COC(=O)CCS)(COC(=O)CCS)COC(=O)CCS
active: [3] 72.1 µM
inactive: [1] | [2] | [7]

CCCc1nn(C)c2c(=O)[nH]c(-c3cc(S(=O)(=O)N4CCN(C)CC4)ccc3OCC)nc12
inactive: [1] | [2] | [3] | [7]

CCN(CC)C(=O)N1CCN(C)CC1
inactive: [1] | [2] | [3] | [4] | [5]

Cc1cccc2nccnc12
inactive: [1] | [2] | [3] | [6] | [5]

CC(C)OC(=O)c1cc2c(OCC(O)CNC(C)(C)C)cccc2[nH]1 (centres undefined)
inactive: [1] | [2] | [3] | [7]

OC[C@H]1O[C@H](O[C@H]2O[C@H](CO)[C@@H](O)[C@H](O)[C@H]2O)[C@H](O)[C@@H](O)[C@@H]1O
inactive: [1] | [2] | [3] | [6] | [7]

CSCCC(N)C(=O)O (centres undefined)
inactive: [1] | [2] | [3] | [6] | [5]

C[C@@H]1C[C@H]2[C@@H]3CCC4=CC(=O)C=C[C@]4(C)[C@@]3(F)[C@@H](O)C[C@]2(C)[C@H]1C(=O)CO
inactive: [1] | [2] | [3] | [6]

CC(C(=O)O)c1ccc(N2Cc3ccccc3C2=O)cc1 (centres undefined)
not listed: [6] | PGR (gene 5241) [12] | [13] | [14] | PGR (gene 5241) [15]
inactive: all other assays above

OCCOCC#CCOCCO
inactive: [1] | [2] | [3] | [7] | [5]

Cc1ccc(NC(=O)N(C)C)cc1NC(=O)N(C)C
inactive: [1] | [2] | [3] | [6] | [7]

CC(=O)OCC(=O)[C@@]1(OC(C)=O)[C@@H](C)C[C@H]2[C@@H]3C[C@H](F)C4=CC(=O)C=C[C@]4(C)[C@@]3(F)[C@@H](O)C[C@@]21C
not listed: [5] | [6] | THRB (gene 7068) [8] | [9] | THRB (gene 7068) [10] | [11]
inactive: all other assays above

CCCCCCCCC(=O)Cl
inactive: [1] | [2] | [3] | [6] | [7]

O=C(O)c1ccccc1Cl
inactive: [1] | [2] | [3] | [6] | [7] | [5]

CCOC(=O)Cn1c(=O)sc2cccc(Cl)c21
inactive: [1] | [2] | [3] | [6] | [7] | [5]

CC(=O)Oc1ccc([N+](=O)[O-])cc1CCl
inactive: [1] | [2] | [6]
active: [3] 73.1 µM

O=S(O)CNc1ccc(S(=O)(=O)c2ccc(NCS(=O)O)cc2)cc1
inactive: [1] | [2] | [3] | [7]
